Screens from PubChem.
Most compounds without a hit are left out; they make up all but 4.1% or so of the library.
hcDAF12 agonist: H. contortus DAF-12 activation, primary screen. HEK293 hcDAF-12 lit1-tk-luc reporter, luminescence; 0% DMSO, 100% Δ7-dafachronic acid. activation, % at 6.8 µM. hit rate 1.4% among 370,000;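 active means activation above the mean of all tested compounds plus 3 SD, cut at about 5.5% in these data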;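 further: 100% = response to 3 µM Δ7-dafachronic acid high control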
hgDAF12 agonist: activates the H. glycines DAF-12 receptor ligand-binding domain; HEK293 GAL4-hgDAF12 UAS-luciferase reporter, agonist luminescence; normalized to butyrate control; activation, % at 6.8 µM; hit rate 1.8% among 370,000; AID 687014;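 active means activation above a cutoff set at the mean of all screened compounds plus 3 SD, cut at about 10% in these data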;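 further: 0% = DMSO wells and 100% = sodium butyrate wells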
DAX1 inh-1: blocks DAX1 repression of SF-1 activated StAR promoter. inhibition, % at 6.8 µM. hit rate 1.1% among 370,000. HEK293T StAR-luciferase reporter, SF-1/DAX-1 repression relief;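 active means inhibition above the mean over all tested compounds plus 3 SD, cut at about 3.6% in these data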;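 further: 0% = DAX-1 cells with DMSO and 100% = cells lacking DAX-1 with DMSO; higher inhibition means more luminescence from relief of DAX-1 repression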
ssDAF12 agonist: activates DAF-12 receptor from parasite S. stercoralis; activation, % at 6.8 µM; hit rate 1% among 370,000; AID 652126; HEK293 ssDAF-12/GRIP1 lit1-tk-luc reporter, luminescence; % of 3 µM dafachronic acid response;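 active means activation above the mean over all tested compounds plus 3 SD, cut at about 0.9% in these data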;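 further: 0% = DMSO-only wells and 100% = 3 µM delta7-dafachronic acid wells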
DAX1 inh-2: inhibits human nuclear receptor DAX1 | P51843 | HEK293 Gal4-DAX1 luciferase reporter, luminescence | inhibition, % at 6.75 µM | hit rate 0.99% among 340,000 | AID 504766;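 active means inhibition above the mean over all tested compounds plus 3 SD, cut at about 4.2% in these data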;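 further: 0% = DAX1-transfected cells with DMSO and 100% = empty-vector control cells with DMSO; inhibition shows as a rise in luminescence from relieved DAX1 repression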
Target sequence (P51843 207-470 limits assumed): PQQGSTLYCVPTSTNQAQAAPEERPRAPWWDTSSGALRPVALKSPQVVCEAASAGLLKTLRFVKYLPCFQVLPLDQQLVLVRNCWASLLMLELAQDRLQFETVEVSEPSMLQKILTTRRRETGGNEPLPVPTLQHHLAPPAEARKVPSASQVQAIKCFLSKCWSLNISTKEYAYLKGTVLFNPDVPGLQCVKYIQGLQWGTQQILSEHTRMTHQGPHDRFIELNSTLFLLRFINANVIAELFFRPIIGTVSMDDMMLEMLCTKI
Active calls of the source: *; . = no result shown; ! = a repeat was not active.

SMILES	hcDAF12 agonist	hgDAF12 agonist	DAX1 inh-1	ssDAF12 agonist	DAX1 inh-2
Cc1cc(=S)c2ccccc2[nH]1	-0.4	-2.4	-0.8	1.3*	-0.4
Cc1cc(NC(=O)c2ccoc2C)ccc1Br	3.3	9.4	3.7*	-0.3	2.1
CC(C)Oc1ccc(C2NC(=O)c3ccccc3O2)cc1 (stereo not drawn)	-0.4	-1.5	-0.1	0.1	4.4*
Cc1ccc(NC(=O)CSc2nnc(-c3cccnc3)n2-c2ccc(C)cc2)cc1	-2.4	-1.7	-0.3	-1.0	-0.1
CC(CCCN1CCCC1)Nc1ccnc2cc(Cl)ccc12 (stereo not drawn)	0.5	1.1	0.2	-0.1	7.0*
CCOC(=O)Cn1nc(-c2ccccc2)c2cnc3ccc(C)cc3c21	6.3*	1.3	0.2	0.6	1.0
CCC(C)NCC(=O)Nc1ccc(-c2nc3cc(NC(=O)CNC(C)CC)ccc3o2)cc1 (stereo not drawn)	0.7	4.1	-1.3	-1.2	-0.4
Cc1cc(=O)oc2cc(NC(=O)c3ccccc3Cl)ccc12	2.7	13.2*	1.2	0.5	0.4
Cc1ccc(S(=O)(=O)NN=CC=CC=NNS(=O)(=O)c2ccc(C)cc2)cc1	-0.7	2.5	-0.2	-0.9	2.5
CCN(CC)C(=O)C1=C(C)N(CCC2=CCCCC2)C(=O)C(CC(=O)NC2CCCC2)C1 (stereo not drawn)	-0.6	0.4	0.4	-1.1	-0.4
O=C(NC1CC1)C1=C[C@H](c2ccc3c(c2)OCO3)C[C@H](OCc2ccc(CO)cc2)O1	-0.8	10.8*	0.4	-0.5	1.7
CN(c1ccc(C(=O)NCCc2ccccc2)cc1)S(C)(=O)=O	4.6	8.7	4.4*	-0.3	0.4
Cc1[nH]c(=O)[nH]c(=O)c1/C=N/NC(=O)[C@H](C)N	5.1	-1.6	0.0	-0.3	5.7*
O=C(Nc1ccccn1)c1ccc(C(=O)Nc2ccccn2)cc1	.	.	.	.	0.2
CCOC(=O)C(NC(=O)NCc1ccc(OC)cc1)(OCC)C(F)(F)F (stereo not drawn)	-1.1	0.4	-0.2	-1.6	0.1
COc1ccccc1NC(=O)N(C)C[C@@H]1OCc2cn(nn2)CCCC(=O)N([C@@H](C)CO)C[C@H]1C	2.1	-1.1	1.3	0.9*	-0.2
CCc1ccc(NC(=O)c2[nH]c(C)c(C(C)=O)c2C)cc1	0.5	12.9*	2.4	-0.7	1.1
COc1ccc(C(CCOC(=O)Oc2ccccc2)c2cc(OC)cc(OC)c2)cc1 (stereo not drawn)	-3.5	0.1	-0.9	-1.8	.
CC(=O)c1cccc(NC(=O)c2ccc(CN3CCc4ccccc4C3)cc2)c1	-3.9	-5.0	-1.7	-2.3	-2.8
COC(=O)C1=C(C)N(CC(C)C)C(=S)NC1c1cccc(OC)c1 (stereo not drawn)	-1.7	-1.1	0.0	-1.2	.
COc1ccc2ccccc2c1C1NC(=O)NC(C)=C1[N+](=O)[O-] (stereo not drawn)	-3.0	-1.4	-0.4	-1.2	0.9
CCCC[C@H]1C2CC(OC(=O)Nc3ccccc3)C(C2)[C@H]2CCCCN21 (stereo partly drawn)	-3.2	0.3	0.5	-1.1	.
CC(C)(C)NC(=O)C[C@H]1C[C@H](C(=O)N2CCOCC2)[C@@]2(CCC3CCCC3)c3[nH]c4cc(-c5ccco5)ccc4c3CCN2C1=O	.	.	.	.	-1.1
O=C(CCCCCNC(=O)N1CCn2c1nc1ccccc12)N[C@@H](Cc1ccccc1)C(=O)O	-0.1	1.5	0.7	-0.3	4.5*
COC(=O)c1cn(NC(=O)Cc2cccc(OC)c2)c(=O)c2ccccc12	-0.6	1.9	-0.3	-1.4	4.2*
SMILES	hcDAF12 agonist	hgDAF12 agonist	DAX1 inh-1	ssDAF12 agonist	DAX1 inh-2
Fc1ccc(-n2nnc(-c3ccccc3Cl)n2)cc1	-2.0	0.4	-1.1	-1.5	0.1
COc1ccc(CN2C3=N[C@H](c4ccccc4)CC(=O)N3/C(=C\c3ccccc3)C2c2ccco2)c(OC)c1 (stereo partly drawn)	0.5	-1.3	0.1	-0.4	.
CCCc1cc(C(=O)Cc2nc3ccccc3s2)c(O)cc1O	5.7*	4.7	1.0	0.9*	1.3
COc1ccc(Nc2cnn(-c3nc4ccccc4s3)c(=O)c2Cl)cc1	-0.3	2.5	-0.5	-0.4	0.5
CCc1cc(-c2nnn(CCC3COCCO3)c2C(C)(C)O)ccc1-c1cn(CCc2c[nH]c3ccccc23)nn1 (stereo not drawn)	-2.9	-4.3	-2.9	-1.6	-2.1
Cc1cccc(C=NNc2cc(C)c3cccc(C)c3n2)n1	3.9	12.0*	1.3	0.6	.
COc1ccc(/C=C2\SC(=O)N(CCCC(=O)Nc3ccc(C(=O)O)cc3)C2=O)cc1	-9.2	-20.9	-6.5	-3.8	-4.8
CC(C)(C)n1nnnc1C1c2ccccc2C(=O)N1CCc1c[nH]c2ccccc12 (stereo not drawn)	3.9	1.2	4.2*	0.1	.
Cc1c(C(=O)Nc2nnc(C3CC3)s2)oc2ccccc12	6.4*	10.9*	2.3	0.6	1.2
COc1ccc(NC(=O)/C=C/c2cccc(F)c2)cn1	1.9	13.1*	3.4	-0.6	2.4
CCN1CCN(Cc2ccc(NC(=O)Nc3ccccc3OC)cc2)CC1	4.9	11.7*	1.2	0.0	1.9
O=C(O)C1C=CCC(C(=O)O)C1 (stereo not drawn)	-0.1	-0.4	0.1	2.4*	0.2
C=CCNC(=O)c1cnn(-c2ccccc2)c1-c1ccccc1	0.5	0.3	-0.1	-1.4	-0.7
Cc1cccc(/C(N)=N/OC(=O)c2ccoc2C)c1	5.2	9.1	1.5	0.2	1.6
O=C(NNc1nc2c(F)cccc2s1)c1ccccc1	2.6	1.9	-0.6	0.0	10.2*
O=C(N/N=C/c1c[nH]c2ccccc12)c1ccccc1	2.3	5.3	0.3	0.0	6.1*
CCOC(=O)C(C(=O)OCC)C(c1ccccc1)N1CCN(c2ccccc2)CC1 (stereo not drawn)	-1.9	-1.5	0.2	-0.9	-0.3
CC(=O)N1CCN(c2ccc(NC(=O)c3ccccc3)cc2)CC1	1.5	8.3	0.5	-0.6	5.8*
O=C(NNC(=O)c1ccccc1Br)c1ccccc1Cl	-0.2	0.4	0.8	-0.5	5.5*
CN(Cc1ccccc1)C(=O)OCc1cn(Cc2c(F)cccc2F)nn1	-3.2	-0.9	0.3	-0.9	.
COc1ccc(C2NC(=O)CS2)cc1OC (stereo not drawn)	-1.4	-1.7	0.1	-0.9	0.8
NC(=O)CSc1nnc(-c2ccc3c(c2)OCO3)o1	2.9	12.7*	3.2	2.8*	.
Cc1cccc(C2CC(c3ccccc3)Nc3ncnn32)c1 (stereo not drawn)	-1.5	-0.7	0.1	-1.6	5.6*
Cc1cccc(Cn2cc(COC(=O)NCCc3c[nH]c4ccccc34)nn2)c1	-0.8	1.3	-1.0	-0.9	.
O=[N+]([O-])c1cc(N=Nc2ccc3ccccc3c2)ccc1O	3.6	3.7	-0.4	1.3*	0.9
Nc1c(C(=O)N/N=C/c2cccnc2)oc2nc(-c3ccccc3)cc(-c3ccco3)c12	3.0	2.7	0.1	-0.2	.
COc1cc(C(=O)NC2CCCCN(Cc3cccc(Cl)c3)C2=O)cc(OC)c1OC (stereo not drawn)	-3.6	1.2	-0.6	-1.6	.
